Several values for one entry are separate records, joined by “and”; a condition that tells them apart may be missing. Identical values can stand only once. Results filed as inconclusive are left out. Activity calls are given as the source filed them. Unless noted, the call rests on the fitted dose curve; in most records, active means well fitted curve in the direction sought with a large enough effect in the repeat runs; inconclusive means weak or mixed curves; inactive means no such curve, though single readings can be large; an effect the other way counts as inactive or inconclusive.
Assays:
[1] = qHTS assay for small molecules that induce genotoxicity in human embryonic kidney cells expressing luciferase-tagged ATAD5 (AID 651632); details: HEK293T ATAD5-luciferase induction, 16 h; series mostly up to 83.3 µM; further: nearly all actives have a fitted effect of over 15% in size
In short: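 A rise in luciferase signal from ATAD5-tagged HEK293T cells marks genetic stress. Cells were exposed to compounds for 16 hr at 37C, 5% CO2, then luciferase was quantified after a 30 min room-temperature incubation with Amplite.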

[2] = qHTS assay for small molecule agonists of the p53 signaling pathway - cell viability (AID 651633; calls by dose curve; further: nearly all actives have a fitted effect of over 30% in size); details: p53RE-bla HCT-116 viability, ATP luminescence, 16 h; series mostly up to 83.3 µM
In short: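 p53RE-bla cells, seeded at 4,000 per well and rested 5 h at 37 C/5% CO2, received compounds in DMSO for 16 h at 37 C. CellTiter-Glo was then added, and luminescence was read after 30 min at room temperature to gauge cytotoxicity.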

[3] = qHTS assay for small molecules that induce genotoxicity in human embryonic kidney cells expressing luciferase-tagged ATAD5 - cell viability (AID 651634; calls by dose curve; further: nearly all actives have a fitted effect of over 25% in size); details: HEK293T ATAD5-luc cells viability, CellTiter-Fluor, 15.5 h; series mostly up to 83.3 µM
In short: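 Cytotoxicity counter-readout: after 15.5 hr compound treatment at 37C, live-cell protease activity in ATAD5-luciferase HEK293T cells measured by CellTiter-Fluor fluorescence, 30 min development at 37C.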

[4] = qHTS assay for small molecule disruptors of the mitochondrial membrane potential - cell viability (AID 720634; calls by dose curve;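 further: human HepG2 liver cancer cells; nearly all actives have a fitted effect of over 20% in size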); details: HepG2 viability, ATP luminescence (CellTiter-Glo), 1 h; series mostly up to 83.2 µM
In short: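 Cytotoxicity was quantified from ATP content by CellTiter-Glo luminescence in the same wells as the MMP dye read-out. HepG2 (2,000 cells/well) were plated overnight and exposed to compounds for 1 hr at 37 C.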

[5] = qHTS assay to test for compound auto fluorescence at 590 nm (red) in HepG2 cells (AID 720674); details: HepG2 autofluorescence, red 540/590 nm, 1 h; series mostly up to 91.3 µM
In short: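 Compound auto-fluorescence is scored relative to Rose Bengal sodium, measured at 540/590 nm in live HepG2 cultures after 1 hr compound contact (37 C, 5% CO2).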

[6] = qHTS assay to test for compound auto fluorescence at 535 nm (green) in HepG2 cells (AID 720675); details: green autofluorescence 485/535 nm, 1 h; series mostly up to 91.3 µM
[7] = qHTS assay to test for compound auto fluorescence at 460 nm (blue) in HEK293 cells (AID 720678); details: blue autofluorescence 405/460 nm; series mostly up to 91.3 µM
In short: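 Intrinsic compound fluorescence is recorded in live HEK293 cultures after overnight incubation at 37C, 5% CO2, using excitation 405 nm and emission 460 nm. Values are referenced to triamterene.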

[8] = qHTS assay to test for compound auto fluorescence at 590 nm (red) in HEK293 cells (AID 720679); details: red autofluorescence 540/590 nm; series mostly up to 91.3 µM
In short: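 Red autofluorescence, HEK293 cells: 2,000 cells/well; attach 4-5 hr 37C; add 23 nL cpd or DMSO; incubate o/n 37C 5% CO2; read Ex540/Em590; Rose Bengal sodium reference.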

[9] = qHTS assay for small molecule agonists of the p53 signaling pathway (AID 651631; calls by dose curve; further: nearly all actives have a fitted effect of over 15% in size); details: HCT-116 p53RE-bla reporter, beta-lactamase FRET ratio, 16 h; series mostly up to 73.3 µM
In short: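 Quantitative high-throughput format: 4,000 p53RE-bla HCT-116 cells/well, 5 h pre-incubation, 16 h compound exposure at 37 °C, 2 h room-temperature substrate step, fluorescence intensity measured.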

[10] = qHTS assay for small molecule disruptors of the mitochondrial membrane potential (AID 720635); details: HepG2 mitochondrial membrane potential, Mito-MPS dye ratio; series mostly up to 83.2 µM; further: potency means the concentration at half of the fitted maximal effect
In short: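 HepG2 cells (2,000/well) attached overnight at 37C, then took compound for 1 hr at 37C, 5% CO2. Mito-MPS dye was added for 30 min; fluorescence was read at 490/535 nm (monomers) and 540/590 nm (aggregates).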

Measured: Potency

CC(C)[C@@H]1CC[C@@H](C)C[C@H]1O
inactive: [1] | [2] | [3] | [4] | [5] | [6] | [7] | [8]

O=C(c1ccccc1)c1ccccc1
inactive: [9] | [2] | [4] | [5] | [6] | [7] | [8]

O=C(C1CCCCC1)N1CC(=O)N2CCc3ccccc3C2C1 (configuration not stated)
inactive: [3] | [4] | [5] | [6] | [7] | [8]

OC(Cn1cncn1)(Cn1cncn1)c1ccc(F)cc1F
inactive: [1] | [2] | [3] | [4] | [10] | [5] | [6] | [7] | [8]

O=C(O)CS
inactive: [1] | [2] | [3] | [4] | [10] | [5] | [6] | [7] | [8]

O=C(O)CCCCC(=O)O
inactive: [9] | [2] | [5] | [6] | [7] | [8]

Cc1ccc(S(=O)(=O)NC(=O)NN2CCCCCC2)cc1
inactive: [1] | [2] | [3] | [4] | [5] | [6] | [7] | [8]

O=C(O)c1cccnc1
inactive: [3] | [4] | [5] | [6] | [7] | [8]

Cc1cc(=O)n(-c2ccccc2)n1C
inactive: [9] | [1] | [2] | [3] | [4] | [5] | [6] | [7] | [8]

NC(N)=NC(=O)c1nc(Cl)c(N)nc1N
inactive: [9] | [1] | [2] | [3] | [4] | [5] | [6] | [7] | [8]

N=C(N)c1ccc(OCCCCCOc2ccc(C(=N)N)cc2)cc1
inactive: [1] | [2] | [3] | [4] | [5] | [6] | [7] | [8]

OCCc1ccccc1
inactive: [9] | [2] | [3] | [4] | [5] | [6] | [7] | [8]

O=C(c1ccccc1)C(O)c1ccccc1 (configuration not stated)
inactive: [1] | [2] | [3] | [5] | [6] | [7] | [8]

COc1c2occc2cc2ccc(=O)oc12
inactive: [9] | [2] | [4] | [5] | [6] | [7] | [8]

CCCCC1C(=O)N(c2ccccc2)N(c2ccccc2)C1=O
inactive: [9] | [1] | [2] | [3] | [5] | [6] | [7] | [8]

Nc1ccc(S(=O)(=O)c2ccc(N)cc2)cc1
inactive: [9] | [1] | [2] | [3] | [4] | [5] | [6] | [7] | [8]

O=C1CN(/N=C/c2ccc([N+](=O)[O-])o2)C(=O)N1
active: [10] 21.1 µM and 21.6 µM and 21.7 µM
inactive: [9] | [1] | [2] | [4] | [5] | [6] | [7] | [8]

Cn1cc[nH]c1=S
inactive: [1] | [3] | [4] | [10] | [5] | [6] | [7] | [8]

O=C(O)CCC(=O)O
inactive: [1] | [2] | [3] | [4] | [10] | [5] | [6] | [7] | [8]

Nc1ccc(O)c(C(=O)O)c1
inactive: [9] | [1] | [2] | [3] | [4] | [5] | [6] | [7] | [8]

Cn1c(=O)c2[nH]cnc2n(C)c1=O
inactive: [9] | [2] | [4] | [5] | [6] | [7] | [8]

NS(=O)(=O)c1cc(C(=O)O)c(NCc2ccco2)cc1Cl
inactive: [1] | [3] | [4] | [5] | [6] | [7] | [8]

CCCC(CCC)C(=O)O
inactive: [1] | [3] | [4] | [5] | [6] | [7] | [8]

O=NO
inactive: [2] | [3] | [4] | [5] | [6] | [7] | [8]
